Hits are enriched below; roughly 2.3% of the tested compounds scored in any of these assays.
ABHD5 PLIN5 PPI – inhibitors of human ABHD5-perilipin-5 interaction | Q00G26+Q8WTS1 | Split G. princeps luciferase complementation, luminescence, 4 h | inhibition, % at 4 µM | actives 0.78% (n = 360,000) | AID 602281;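 active = inhibition above the mean inhibition across every tested compound plus 3 SD, cut at about 22% in these data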;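 also: 0% = DMSO only wells and the 100% control is not disclosed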
m5-HT2A agonist – activates the mouse 5-HT2A serotonin receptor. P35363. CHO-K1 mHTR2A beta-arrestin complementation, luminescence; percent of 30 µM serotonin response. activation, % at 7.6 µM. actives 0.66% (n = 360,000). AID 624169;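 active = activation above a run cutoff, the mean activation of all tested compounds plus 3 SD, cut at about 14% in these data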;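 also: 0% = plate median of compound wells and 100% = 30 µM serotonin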
B2AR ag – agonists of human beta-2 adrenergic receptor inducing internalization; Am2.2-beta2AR cells, FAP receptor internalization, flow cytometry; AID 504454; P07550; actives 0.43% (n = 340,000); response, % (test concentration not listed);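 active = response above a set limit, near 3 SD of response in nonfluorescent compounds, cut at about 42% in these data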
NTR1 agonist – agonists of human neurotensin receptor NTR1; activation, % at 20 µM; NTR1-U2OS beta-arrestin-GFP spot imaging, agonist mode; AID 493036; P30989; actives 0.17% (n = 330,000);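 active = activation at or above 40% of the spot to cytoplasm intensity ratio, with at least 20 cells analyzed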;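 also: 0% = DMSO without peptide and 100% = 100 nM NTR1 peptide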
Granule exo inh – blocks lytic granule exocytosis; actives 0.66% (n = 360,000); inhibition, % at 10 µM; TALL-104 LAMP-1 surface exposure, flow cytometry; cells stimulated with thapsigargin and PMA;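 active = inhibition above about 55%, limit read from the data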
ABHD5-PLIN5 conf – confirmation of human ABHD5-PLIN5 interaction inhibitors | shares compounds with ABHD5 PLIN5 PPI | biochemical ABHD5-PLIN5 interaction, luminescence | inhibition, % at 4 µM | actives 67% (n = 2,200); in the data active = inhibition above about 23%;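 also: 0% = DMSO vehicle wells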
HNF4 split-luc – counter-screen for ABHD5-PLIN5 inhibitors: HNF4 split-luciferase. shares compounds with ABHD5 PLIN5 PPI. HNF4 dimerization, luminescence, biochemical. inhibition, % at 4 µM. actives 77% (n = 2,200). AID 651674;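 active = mean inhibition across replicate wells exceeding the computed hit threshold, cut at about 13% in these data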;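 also: light from luciferase halves that rejoin when HNF4 fusion proteins dimerize; 0% = DMSO only wells and the 100% control is not given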
Target sequence (P41235 whole entry, looked up, the tested form may be a part): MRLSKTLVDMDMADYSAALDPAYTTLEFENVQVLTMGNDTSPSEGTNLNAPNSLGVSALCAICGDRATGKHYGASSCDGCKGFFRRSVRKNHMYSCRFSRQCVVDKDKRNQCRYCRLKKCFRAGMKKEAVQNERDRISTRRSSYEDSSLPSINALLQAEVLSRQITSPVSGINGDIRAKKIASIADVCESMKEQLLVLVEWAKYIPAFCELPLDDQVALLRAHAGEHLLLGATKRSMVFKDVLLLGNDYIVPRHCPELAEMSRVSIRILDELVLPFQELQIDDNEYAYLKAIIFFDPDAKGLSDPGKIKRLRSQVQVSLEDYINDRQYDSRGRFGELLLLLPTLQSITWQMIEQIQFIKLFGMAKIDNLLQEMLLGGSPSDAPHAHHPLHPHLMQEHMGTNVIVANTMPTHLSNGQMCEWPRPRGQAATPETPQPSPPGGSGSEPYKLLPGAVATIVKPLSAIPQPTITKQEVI
Numbers without * were called inactive; · = not tested or not shown; ! = not confirmed by another sample.

SMILES	ABHD5 PLIN5 PPI	m5-HT2A agonist	B2AR ag	NTR1 agonist	Granule exo inh	ABHD5-PLIN5 conf	HNF4 split-luc
COC(=O)C1=C(c2cc3ccccc3o2)C[C@@H]2CC[C@H]1N2C(=O)NCc1ccco1	23*	-4	1	-2	-4	8	11
COC(=O)C1=C(c2cc3ccccc3s2)C[C@@H]2CC[C@H]1N2C	-1	-4	1	1	-5	·	·
C=CCn1cc(C=C2C(=O)N(C)C(=O)N(C)C2=O)c2ccccc21	23*	-4	1	-1	-6	7	5
O=C1NCN(c2ccccc2)C12CCN(C(c1cccc3ccccc13)c1nnnn1-c1ccc3c(c1)OCCO3)CC2 (stereo not given)	2	-3	·	·	0	·	·
CCOC(=O)[C@]12Cc3cc4ccccc4cc3[C@H]1N(Cc1ccccc1)C(=O)c1cc(OC)ccc12	23*	-7	·	·	5	11	16*
NS(=O)(=O)c1ccc(-c2ccc(C=C3C(=O)NC(=O)NC3=O)o2)cc1	25*	-2	6	-1	-6	91*	95*
CCOC(=O)[C@]12Cc3cc(Cl)ccc3[C@H]1N(CC(=O)OC)C(=O)c1ccccc12	38*	-2	·	·	8	32*	34*
CCOc1ccc(N2C(=O)NC(=O)/C(=C/c3cnc(SC)nc3)C2=O)cc1	28*	9	-4	1	-1	71*	87*
O=c1[nH]sc2cc(F)ccc12	81*	4	4	·	33	40*	113*
CCC1(CC)C(=O)NC(=O)N(CCc2ccccn2)C1=O	-4	0	-13	·	1	·	·
CN1CCC(c2c[nH]c3ccccc23)C1 (stereo not given)	-1	4	-9	2	4	·	·
CN(Cc1cccc(-c2ccncc2)c1)C(=O)Oc1ccc([N+](=O)[O-])cc1	6	2	·	·	12	·	·
CC1=NN(c2ccccc2)C(=O)/C1=C/c1c(O)[nH]c(=O)[nH]c1=O	-22	2	1	1	-4	·	·
O=c1[nH]c2ccccc2n1C1CCN(C(c2ccccc2)c2nnnn2-c2ccc3c(c2)OCCO3)CC1 (stereo not given)	8	11	·	·	1	·	·
COc1ccc(CN2Cc3cnnn3-c3ccccc3C2C#N)cc1 (stereo not given)	58*	-3	21	·	1	91*	89*
O=P1(NCCCn2cc[n+](Cc3nc4ccccc4[nH]3)c2)C=C(c2ccccc2)OC(c2ccccc2)=C1	26*	-1	-13	0	20	12	-1
O=C(O)Cc1cnc[nH]1	-1	-5	7	3	2	·	·
C=CCn1c(O)c(C(C)=Nc2cccc(C(F)(F)F)c2)c(=O)[nH]c1=O	98*	10	-14	-1	-4	-2	18*
Cn1c(O)c(C=Nc2cccc(C(F)(F)F)c2)c(=O)n(C)c1=O	24*	12	7	0	-6	6	14*
NS(=O)(=O)c1ccc(-c2ccc(C=C3C(=O)NC(=S)NC3=O)o2)cc1	·	·	·	-2	·	·	·
CCOC(=O)[C@]12Cc3cc(Cl)ccc3[C@H]1N(C(C)C)C(=O)c1ccccc12	33*	7	·	·	33	25*	29*
CCCCn1c(O)c(/C(C)=N/NC(=O)Nc2ccccc2)c(=O)[nH]c1=O	6	2	-2	1	0	·	·
Cc1ccc(N2C(=O)NC(=O)/C(=C\c3cn(CC(=O)O)c4ccccc34)C2=O)cc1	27*	-2	5	1	-2	25*	19*
COC(=O)C1=C(c2ccc3ccccc3c2)C[C@@H]2CC[C@H]1N2C	8	-4	2	0	-8	·	·
O=C(N/N=C/C1C(=O)NC(=S)N(c2ccccc2)C1=O)c1cc(Br)c(O)c(Br)c1 (stereo not given)	5	-2	15	-2	-4	·	·
SMILES	ABHD5 PLIN5 PPI	m5-HT2A agonist	B2AR ag	NTR1 agonist	Granule exo inh	ABHD5-PLIN5 conf	HNF4 split-luc
COC(=O)C1=C(c2cc3ccccc3o2)C[C@@H]2CC[C@H]1N2C(=O)NCc1cccc2ccccc12	7	-5	-9	-2	-2	·	·
CSc1ncc(/C=C2/C(=O)NC(=O)N(c3ccc(Cl)cc3)C2=O)cn1	42*	5	0	·	0	78*	91*
CCN1C(=O)NC(=O)/C(=C\c2cn(CC(=O)N3CCCCC3)c3ccccc23)C1=O	26*	-5	31	6	-17	20	20*
COc1cccc(C(c2nnnn2-c2ccc3c(c2)OCCO3)N2CCC(n3c(=O)[nH]c4ccccc43)CC2)c1OC (stereo not given)	7	3	·	·	-1	·	·
CCOC(=O)[C@]12Cc3cc(C)ccc3[C@H]1N(C)C(=O)c1cc(OC)ccc12	16	-10	·	·	9	·	·
CN1CCC(N(C)c2nc(-c3ccc([N+](=O)[O-])cc3)nc3ccccc23)CC1	29*	-12	12	·	17	11	2
Cc1ccsc1CNCCc1ccc(F)cc1	-4	7	4	-1	5	·	·
O=C(N/N=C/c1c(O)n(Cc2ccco2)c(=O)[nH]c1=O)c1ccccc1O	-1	-3	-2	1	10	·	·
CNC(=S)N(C)CCc1cc2c(c(OC)c1/C=C1/C(=O)NC(=O)N(C)C1=O)OCO2	35*	9	3	0	-10	9	18*
NC(=S)/N=C/c1c(O)[nH]c(=O)[nH]c1=O	5	-3	-1	-1	-14	·	·
COc1ccc2c(C)c(CC(=O)N3C[C@H]4C[C@@H](C3)c3cccc(=O)n3C4)c(=O)oc2c1C	1	-4	2	21	-6	·	·
CC(C)(C)n1nnnc1C(c1cccc2ccccc12)N1CCC2(CC1)C(=O)NCN2c1ccccc1 (stereo not given)	1	-1	·	·	-2	·	·
O=C(O)CCn1cc(C=C2C(=O)NC(=O)NC2=O)c(-c2ccc(Br)cc2)n1	25*	-3	3	3	-3	69*	71*
O=C(O)Cn1cc(/C=C2\C(=O)NC(=O)N(c3ccc(Br)cc3)C2=O)c2ccccc21	22	0	5	-1	11	·	·
C=C1C(=O)OC2CCN3CC=C(COC(=O)C(C)(O)C4(CO4)C1C)C23 (stereo not given)	0	-5	·	·	-1	·	·
CCOC(=O)[C@]12Cc3c(cc(OC)c(OC)c3OC)[C@H]1N(C(C)C)C(=O)c1cc(OC)ccc12	20	-1	·	·	6	·	·
CSCCC(c1nnnn1C(C)(C)C)N1CCC2(CC1)C(=O)NCN2c1ccccc1 (stereo not given)	2	3	·	·	3	·	·
CNS(=O)(=O)c1ccc(N=Cc2c(O)n(-c3ccccc3)c(=O)[nH]c2=O)cc1	40*	5	5	-1	0	6	22*
Clc1ccc2c(c1)C(c1ccccc1Cl)=NCc1nnc(N3CCN(CCSc4ccccc4)CC3)n1-2	26*	10	7	8	20	21	9

High-throughput results as filed in PubChem BioAssay.
